# Experimental data: PubChem BioAssay (NCI)
# The panel holds about 79,000 compounds, 15% with a hit somewhere; the sample as a whole holds those more often. Activity calls are given as the source filed them. Cut-off read from the data, not from the text of the source: active = growth inhibition above about 70%; inactive = the rest.
# Test: NCI Yeast Anticancer Drug Screen. Data for the rad50 strain (AID 155);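 note: 0% = growth of vehicle-only cultures of the same strain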
# Conditions: S. cerevisiae rad50 strain growth inhibition; at 5.0 µM (retest, dose inferred, filed as 0.5); active compounds read high
# Procedure, shortened: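 Inhibition values express reduced yeast growth in compound-treated cultures relative to vehicle-treated controls.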
row,SMILES,growth inhibition
1,Oc1ccc2oc3ccccc3c2c1,9% (inactive)
2,O=C(O)Cc1cc(I)c(Oc2ccc(O)c(I)c2)c(I)c1,-6% (inactive)
3,O=C(O)/C(=C\c1ccc(Cl)cc1)c1ccc(C(F)(F)F)cc1[N+](=O)[O-],11% (inactive)
4,Fc1ccc(NC(=S)SCc2ccccc2)cc1,4% (inactive)
5,CN(C)c1ccccc1CC(c1c[nH]c2ccccc12)c1c[nH]c2ccccc12,82% (active)
6,O=C(c1ccccc1)N1CCN(c2cccc(Cl)c2)CC1,0% (inactive)
7,[C-]#[N+]C(C)(c1ccccc1)c1ccccc1,-117% (inactive)
8,Nc1ccccc1[S][Sn]([c]1ccccc1)([c]1ccccc1)[c]1ccccc1,99% (active)
9,O=C1C(Cl)=C(Cl)C(=O)c2cc(Cl)c(Cl)cc21,82% (active)
10,CCCCCCCNC1CCCc2cc(OC)ccc21 (stereo not drawn),40% (inactive)
11,NCCc1ccc2oc3cc(=O)c4ccccc4c-3nc2c1,3% (inactive)
12,C/C=C/c1cc2c(cc1O)CC[C@@H]1[C@@H]2CC[C@]2(C)[C@@H](O)CC[C@@H]12,25% (inactive)
13,c1ccc(SSc2ccccn2)nc1,17% (inactive)
14,COC1=C2C[C@@H](C)C[C@@H](OC)[C@@H](O)[C@H](C)/C=C(\C)[C@@H](OC(N)=O)[C@H](OC)/C=C\C=C(/C)C(=O)NC(=CC1=O)C2=O,61% (inactive)
15,NCc1ccccc1-c1c2nc(c(-c3ccccc3CN)c3ccc([nH]3)c(-c3ccccc3CN)c3nc(c(-c4ccccc4CN)c4ccc1[nH]4)C=C3)C=C2,41% (inactive)
16,Cc1cc(C)n2nc(N)c(C#N)c2c1C#N,-2% (inactive)
17,CC(=O)OCC1OC(n2c(O)c(N=NC(N)=S)c3ccc([N+](=O)[O-])cc32)C(OC(C)=O)C1OC(C)=O (stereo not drawn),12% (inactive)
18,CC1(c2cccs2)C(C#N)(C#N)C1(C#N)C#N,17% (inactive)
19,O=C1C=CC(=O)N1C12CC3CC(CC(C3)C1)C2,41% (inactive)
20,C(=C/c1cnnc2ccccc12)/c1ccccn1,5% (inactive)

row,SMILES,growth inhibition
1,COc1ccc2c(c1)C1(C)CCCC(C)(C(=O)O)C1CC2 (stereo not drawn),-8% (inactive)
2,CCN(CC)c1ccc(N=Nc2ccc(Br)cn2)c(O)c1,-1% (inactive)
3,O=[N+]([O-])c1cc(NC(=S)SCc2ccccc2)ccc1Cl,92% (active)
4,C(=C/c1ccnc2ccccc12)/c1cccs1,-2% (inactive)
5,O=P1(O)c2ccccc2CS(=O)(=O)Cc2ccccc21,34% (inactive)
6,CN1C(Cl)=NS(=O)(=O)c2ccccc21,18% (inactive)
7,O=C1C=CC(=O)N1c1ccc(Cl)cc1,79% (active)
8,CC(C)CC(C(=O)SCC(C)N1CCCC1)c1ccccc1 (stereo not drawn),0% (inactive)
9,CC(C)OC(=O)c1ccc(CCC2=CC(=O)C=CC2=O)cc1,34% (inactive)
10,Cc1ccnc2[nH]c3ccccc3c(=O)c12,29% (inactive)
11,COc1cc(/C=C/C(=O)c2ccc(O)c(OC)c2)ccc1O,20% (inactive)
12,CC12C=CC(=O)C=C1CCC1C3CCC(O)(C(=O)CO)C3(C)CC(O)C12F (stereo not drawn),2% (inactive)
13,O=Cc1ccc2c(c1)CC1(C2)Cc2ccc3c(c2C1)CCC3 (stereo not drawn),-1% (inactive)
14,C[N+](C)(C)CC(=O)N/N=C(\C(=O)NC1=C(Cl)C(=O)c2ccccc2C1=O)C(C#N)c1nc(-c2ccc([N+](=O)[O-])cc2)cs1 (stereo not drawn),27% (inactive)
15,NC(=O)CC1CCC(c2ccccc2)CC1 (stereo not drawn),-1% (inactive)
16,O=C(CC(C[N+](=O)[O-])c1ccc2c(c1)OCO2)c1ccccc1 (stereo not drawn),0% (inactive)
17,CC(=O)OCCCCCCCCCCCCCCO,-1% (inactive)
18,CCOC(=O)c1sc(N/N=C2\NC(=O)/C(=C/c3ccc([N+](=O)[O-])cc3)S2)nc1C,13% (inactive)
19,O=C1OC(c2ccc3c(c2)OCO3)Sc2ccccc21 (stereo not drawn),11% (inactive)

# Same assay, conditions: S. cerevisiae rad50 strain growth inhibition; at 50.0 µM (retest, dose inferred, filed as 5.0); active compounds read high
row,SMILES,growth inhibition
1,Oc1ccc2oc3ccccc3c2c1,94% (active)
2,O=C(O)Cc1cc(I)c(Oc2ccc(O)c(I)c2)c(I)c1,92% (active)
3,O=C(O)/C(=C\c1ccc(Cl)cc1)c1ccc(C(F)(F)F)cc1[N+](=O)[O-],76% (active)
4,Fc1ccc(NC(=S)SCc2ccccc2)cc1,16% (inactive)
5,CN(C)c1ccccc1CC(c1c[nH]c2ccccc12)c1c[nH]c2ccccc12,90% (active)
6,O=C(c1ccccc1)N1CCN(c2cccc(Cl)c2)CC1,2% (inactive)
7,[C-]#[N+]C(C)(c1ccccc1)c1ccccc1,70% (active)
8,Nc1ccccc1[S][Sn]([c]1ccccc1)([c]1ccccc1)[c]1ccccc1,98% (active)
9,O=C1C(Cl)=C(Cl)C(=O)c2cc(Cl)c(Cl)cc21,99% (active)
10,CCCCCCCNC1CCCc2cc(OC)ccc21 (stereo not drawn),56% (inactive)
11,NCCc1ccc2oc3cc(=O)c4ccccc4c-3nc2c1,22% (inactive)
12,C/C=C/c1cc2c(cc1O)CC[C@@H]1[C@@H]2CC[C@]2(C)[C@@H](O)CC[C@@H]12,97% (active)
13,c1ccc(SSc2ccccn2)nc1,99% (active)
14,COC1=C2C[C@@H](C)C[C@@H](OC)[C@@H](O)[C@H](C)/C=C(\C)[C@@H](OC(N)=O)[C@H](OC)/C=C\C=C(/C)C(=O)NC(=CC1=O)C2=O,88% (active)
15,NCc1ccccc1-c1c2nc(c(-c3ccccc3CN)c3ccc([nH]3)c(-c3ccccc3CN)c3nc(c(-c4ccccc4CN)c4ccc1[nH]4)C=C3)C=C2,84% (active)
16,Cc1cc(C)n2nc(N)c(C#N)c2c1C#N,1% (inactive)
17,CC(=O)OCC1OC(n2c(O)c(N=NC(N)=S)c3ccc([N+](=O)[O-])cc32)C(OC(C)=O)C1OC(C)=O (stereo not drawn),95% (active)
18,CC1(c2cccs2)C(C#N)(C#N)C1(C#N)C#N,42% (inactive)
19,O=C1C=CC(=O)N1C12CC3CC(CC(C3)C1)C2,99% (active)
20,C(=C/c1cnnc2ccccc12)/c1ccccn1,79% (active)

row,SMILES,growth inhibition
1,COc1ccc2c(c1)C1(C)CCCC(C)(C(=O)O)C1CC2 (stereo not drawn),99% (active)
2,CCN(CC)c1ccc(N=Nc2ccc(Br)cn2)c(O)c1,51% (inactive)
3,O=[N+]([O-])c1cc(NC(=S)SCc2ccccc2)ccc1Cl,98% (active)
4,C(=C/c1ccnc2ccccc12)/c1cccs1,93% (active)
5,O=P1(O)c2ccccc2CS(=O)(=O)Cc2ccccc21,31% (inactive)
6,CN1C(Cl)=NS(=O)(=O)c2ccccc21,22% (inactive)
7,O=C1C=CC(=O)N1c1ccc(Cl)cc1,97% (active)
8,CC(C)CC(C(=O)SCC(C)N1CCCC1)c1ccccc1 (stereo not drawn),35% (inactive)
9,CC(C)OC(=O)c1ccc(CCC2=CC(=O)C=CC2=O)cc1,89% (active)
10,Cc1ccnc2[nH]c3ccccc3c(=O)c12,98% (active)
11,COc1cc(/C=C/C(=O)c2ccc(O)c(OC)c2)ccc1O,38% (inactive)
12,CC12C=CC(=O)C=C1CCC1C3CCC(O)(C(=O)CO)C3(C)CC(O)C12F (stereo not drawn),63% (inactive)
13,O=Cc1ccc2c(c1)CC1(C2)Cc2ccc3c(c2C1)CCC3 (stereo not drawn),68% (inactive)
14,C[N+](C)(C)CC(=O)N/N=C(\C(=O)NC1=C(Cl)C(=O)c2ccccc2C1=O)C(C#N)c1nc(-c2ccc([N+](=O)[O-])cc2)cs1 (stereo not drawn),98% (active)
15,NC(=O)CC1CCC(c2ccccc2)CC1 (stereo not drawn),-59% (inactive)
16,O=C(CC(C[N+](=O)[O-])c1ccc2c(c1)OCO2)c1ccccc1 (stereo not drawn),-3% (inactive)
17,CC(=O)OCCCCCCCCCCCCCCO,98% (active)
18,CCOC(=O)c1sc(N/N=C2\NC(=O)/C(=C/c3ccc([N+](=O)[O-])cc3)S2)nc1C,74% (active)
19,O=C1OC(c2ccc3c(c2)OCO3)Sc2ccccc21 (stereo not drawn),24% (inactive)
